Bioassay records as filed in PubChem BioAssay.
NOMO-1 viab = STK33 inhibitor candidate reducing NOMO-1 cell viability; NOMO-1 AML viability, CellTiter-Glo luminescence, 72 h; inhibition, % (test concentration not listed); 7.5% of 37,000 active; AID 2330; in the data active = inhibition above about 80%; inconclusive = no clear call, values can overlap the other calls
Hedgehog inh = blocks Sonic Hedgehog signaling; Shh-LIGHT2 Gli-luciferase reporter, 30 h; inhibition, % (test concentration not listed); 2.1% of 22,000 active; AID 2313;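 active = mean inhibition across valid replicates above about 65%, limit read from the data; inconclusive = mean under the limit, yet half or more replicates past it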;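 note: pathway switched on by Shh-conditioned medium diluted 1 in 25 in low serum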
MITF inhib = blocks MITF activity; TRPM1 promoter luciferase, luminescence, 24 h; inhibition, % (no concentration beside the values); 0.28% of 37,000 active; AID 2240; in the data active = inhibition above about 85%; inconclusive = no clear call, values can overlap the other calls; inactive = below about 68%;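 note: human melanocyte line stably carrying TRPM1 promoter luciferase reporter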
An asterisk follows results filed as active; ? = inconclusive; · = not tested or not shown. A selection: hits, their analogues and other compounds. The true share with any hit is near 7.8%.

SMILES | NOMO-1 viab | Hedgehog inh | MITF inhib
CC(C)NC(=O)N(C)C[C@H]1Oc2ccc(NC(=O)Nc3ccccc3)cc2CC(=O)N([C@@H](C)CO)C[C@H]1C | -2 | -23 | -11
Cc1noc(C)c1S(=O)(=O)Nc1ccc2c(c1)C(=O)N([C@@H](C)CO)C[C@H](C)[C@@H](CN(C)Cc1ccc(Cl)c(Cl)c1)O2 | -4 | 42 | -13
C[C@H]1CN([C@@H](C)CO)C(=O)c2cc(NC(=O)Cc3ccccc3)ccc2O[C@@H]1CN(C)Cc1ccc(Cl)c(Cl)c1 | 68 | 37 | 31
Cc1cccc(NC(=O)CN(c2ccc(Oc3ccccc3)cc2)S(C)(=O)=O)c1C | 9 | · | 0
C[C@@H]1CN([C@H](C)CO)C(=O)c2cccc(NC(=O)C3CC3)c2O[C@H]1CN(C)Cc1ccc(C(=O)O)cc1 | 8 | -33 | -3
O=C(CCN1C(=O)c2ccccc2C1=O)Nc1ccc(NC(=O)c2ccco2)cc1 | 26 | · | -41
Cc1ccccc1-c1nc2cc(NC(=O)COc3ccc(Cl)cc3)ccc2o1 | 19 | · | -45
Cc1c(CCC(=O)O)c(=O)oc2cc(OCc3cccc(F)c3)ccc12 | 23 | · | -53
C[C@H](CO)N1C[C@H](C)[C@H](CN(C)CC2CC2)Oc2c(NC(=O)Nc3ccc(C(F)(F)F)cc3)cccc2C1=O | 44 | -48 | -10
Cn1cc(C2=C(c3cn(CCCSC(=N)N)c4ccccc34)C(=O)NC2=O)c2ccccc21 | 142* | 44 | 68
Cc1ccc(NC(=O)CSc2nc(-c3ccccc3)c(-c3ccccc3)[nH]2)c(C)c1 | 2 | · | 11
CC(=O)c1cccc(NC(=O)Nc2nn(Cc3c(F)cccc3Cl)cc2Br)c1 | 106* | · | 23
Cc1noc(C)c1NC(=O)N(C)C[C@@H]1Oc2c(NC(=O)Nc3cccc4ccccc34)cccc2C(=O)N([C@H](C)CO)C[C@@H]1C | 40 | -101 | -2
C[C@H](CO)N1C[C@H](C)[C@@H](CN(C)S(=O)(=O)c2ccc(Cl)cc2)Oc2c(NC(=O)c3ccncc3)cccc2C1=O | 16 | -1 | -15
CN1CCc2c(-c3cccs3)nc(OCc3ccccc3Br)c(C#N)c2C1 | 97* | 65* | 19
N#C/C(=C/c1ccc(O)c(O)c1)C(=O)OC/C=C/c1ccccc1 | 99* | ? | -10
Cc1cc(NC(=O)CN(c2ccc(Cl)c(C(F)(F)F)c2)S(C)(=O)=O)ccc1Br | 103* | · | 50
C[C@H](CO)N1C[C@H](C)[C@H](CN(C)C(=O)Nc2ccc3c(c2)OCO3)Oc2c(NC(=O)Nc3ccc(F)cc3)cccc2C1=O | 37 | 9 | 10
Cc1ccc(S(=O)(=O)N(C)C[C@@H]2Oc3c(NC(=O)Nc4c(C)noc4C)cccc3C(=O)N([C@H](C)CO)C[C@H]2C)cc1 | -17 | -16 | 0
Cc1ccc(S(=O)(=O)Nc2ccc3c(c2)C(=O)N([C@@H](C)CO)C[C@@H](C)[C@@H](CN(C)Cc2ccc(C(F)(F)F)cc2)O3)cc1 | 98* | · | 27
COc1ccc(-c2nnc(Nc3cccc(C(F)(F)F)c3)c3ccccc23)cc1 | 116* | 87* | 52
Cc1noc(C)c1S(=O)(=O)Nc1ccc2c(c1)CC(=O)N([C@H](C)CO)C[C@@H](C)[C@H](CN(C)Cc1ccc(C(=O)Nc3ccccc3N)cc1)O2 | 31 | · | -15
CC(C)=CCc1c(O)c(CC=C(C)C)c2c(c1O)C(=O)CC(c1ccc(O)cc1O)O2 (configuration not stated) | 116* | -2 | 16
CNC(=O)CN(c1cc([N+](=O)[O-])ccc1C)S(C)(=O)=O | 12 | · | 6
CC1(C)CC[C@]2(C(=O)O[C@@H]3O[C@H](CO)[C@@H](O)[C@H](O)[C@H]3O)CC[C@]3(C)C(=CCC4[C@@]5(C)CC[C@H](O[C@@H]6O[C@H](CO)[C@@H](O)[C@H](O)[C@H]6O)[C@@](C)(CO)C5CC[C@]43C)[C@@H]2C1 (some centres not stated) | 31 | -40 | -35
SMILES | NOMO-1 viab | Hedgehog inh | MITF inhib
Cc1ccc(S(=O)(=O)N(C)C[C@H]2Oc3c(NC(=O)c4ccc(-c5nccs5)cc4)cccc3C(=O)N([C@@H](C)CO)C[C@H]2C)cc1 | 6 | 1 | 13
C[C@H]1CN([C@@H](C)CO)C(=O)c2cccc(NC(=O)Nc3ccc(C(F)(F)F)cc3)c2O[C@H]1CN(C)C(=O)Nc1ccc2c(c1)OCO2 | 92* | -49 | -1
Cc1ccc(S(=O)(=O)N2Cc3ccccc3C(C)CC23CCCCC3)cc1 (configuration not stated) | 88* | -39 | -6
COc1ccc(CN(C)C[C@H]2Oc3c(NC(=O)c4ccc(-c5nccs5)cc4)cccc3C(=O)N([C@H](C)CO)C[C@@H]2C)cc1 | 47 | 53 | 37
C[C@H](CO)N1C[C@H](C)[C@H](CN(C)CC2CC2)Oc2ccc(NS(=O)(=O)c3ccc(Cl)cc3)cc2CC1=O | 35 | -1 | -4
CC1(C)CCC[C@]2(C)C1CC=C(CO)[C@H]2CC/C(=C/CO)CO (some centres not stated) | · | -15 | ·
C[C@H](CO)N1C[C@H](C)[C@H](CN(C)C(=O)Nc2ccc(F)cc2)Oc2ccc(NC(=O)CCC(F)(F)F)cc2CC1=O | 10 | 47 | -7
COc1ccc(C2CC(=O)c3c(O)cc(O[C@@H]4O[C@H](CO[C@@H]5O[C@@H](C)[C@H](O)[C@@H](O)[C@H]5O)[C@@H](O)[C@H](O)[C@H]4O)cc3O2)cc1 (some centres not stated) | 12 | -30 | -10
O=C(Nc1cccc(-c2nc3ccccc3c(=O)o2)c1)C1CCCCC1 | 15 | -19 | -4
Cc1cc(C)c2c(=O)[nH]c(SCC(=O)NCc3ccccc3)nc2n1 | 17 | · | 7
C[C@@H]1CN([C@H](C)CO)C(=O)Cc2cc(NC(=O)Nc3ccc(C(F)(F)F)cc3)ccc2O[C@H]1CN(C)S(=O)(=O)c1cn(C)cn1 | 15 | ? | -7
COc1cc(C2NC(=S)NC(c3ccccc3)=C2C(=O)c2ccccc2)cc(I)c1OCCO (configuration not stated) | 26 | · | -22
CCOc1ccc(S(=O)(=O)Nc2nc3ccccc3nc2Nc2ccccc2)cc1 | -4 | ? | 1
C[C@@H]1CN([C@H](C)CO)C(=O)Cc2cc(NC(=O)CCC(F)(F)F)ccc2O[C@H]1CN(C)C(=O)Nc1ccc(F)cc1 | -3 | 6 | -13
C[C@H](CO)N1C[C@H](C)[C@H](CN(C)Cc2ccc(-c3ccccc3)cc2)Oc2ccc(NC(=O)Nc3ccc(C(F)(F)F)cc3)cc2C1=O | 92* | · | 4
Cc1cc(Br)cc(C)c1OCC(=O)Nc1sc(C)c(C)c1C(N)=O | 29 | · | 2
C[C@H](CO)N1C[C@H](C)[C@H](CN(C)Cc2ccc(C(=O)Nc3ccccc3N)cc2)Oc2c(NS(=O)(=O)c3ccc(F)cc3)cccc2C1=O | 133* | · | 21
CC(C)(C)NC(=O)c1ccc2c3c(onc13)-c1ccccc1C2=O | 114* | 28 | 30
Cc1noc(C)c1S(=O)(=O)Nc1cccc2c1O[C@H](CN(C)Cc1ccc(-c3ccccc3)cc1)[C@H](C)CN([C@H](C)CO)C2=O | 27 | -5 | -6
C[C@@H]1CN([C@@H](C)CO)C(=O)c2cc(NC(=O)Nc3ccc4c(c3)OCO4)ccc2O[C@H]1CN(C)Cc1ccc(C(F)(F)F)cc1 | 93* | · | 15
CN(CC(=O)Nc1ccccc1C(F)(F)F)S(=O)(=O)c1ccc(F)cc1 | 8 | · | -1
